Compound activity as filed in PubChem.
Sampled rows, rich in hits. Any-hit rate of the full collection: about 1.3%.
PGK inhibitor: blocks T. brucei phosphoglycerate kinase. P07378. Potency, µM (series often up to 57.5 µM), without a hit: at the highest dose activity change, negative = inhibition, usual class: inhibitors. PGK/GAPDH coupled, Kinase-Glo luminescence, 60 min. actives 0.043% (n = 380,000); also: potency is read from the fitted curve at half-maximal effect; % is scaled to controls: 0 for no effect and ±100 for the full control effect; nearly all actives have a fitted effect of over 60% in size
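Luminescent ATP detection (Kinase-Glo Plus) follows a 60-minute room-temperature incubation, with wells lacking PGK as controls. Buffer: 100 mM TEA (pH 7.6), 5 mM MgCl2, 0.01% Tween-20. Coupling enzyme GAPDH (100 nM final) supplies unstable 1,3-BPG in-well.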
FEN1 inh-1: human FEN1 inhibition; actives 0.35% (n = 390,000); P39748; Recombinant FEN1 flap cleavage, fluorescence, 15 min; Potency, µM (doses to about 114 µM), for the others: at the top dose activity change, negative = inhibition, most hits filed as inhibitors; AID 588795; also: potency is read from the fitted curve at half-maximal effect; % is scaled to controls: 0 for no effect and ±100 for the full control effect; nearly all actives have a fitted effect of over 65% in size
Target sequence (P39748 whole entry, looked up): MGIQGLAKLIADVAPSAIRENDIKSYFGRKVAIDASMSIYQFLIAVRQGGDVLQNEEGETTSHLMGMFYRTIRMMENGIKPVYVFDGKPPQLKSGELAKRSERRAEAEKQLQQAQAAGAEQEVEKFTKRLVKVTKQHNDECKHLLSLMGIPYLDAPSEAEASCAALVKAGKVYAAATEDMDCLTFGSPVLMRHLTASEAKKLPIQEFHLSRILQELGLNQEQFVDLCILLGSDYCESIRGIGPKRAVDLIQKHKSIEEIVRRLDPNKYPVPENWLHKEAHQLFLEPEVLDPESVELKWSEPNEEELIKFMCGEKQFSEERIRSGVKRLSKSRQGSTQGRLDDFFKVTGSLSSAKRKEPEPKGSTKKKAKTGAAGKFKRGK
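With each library titrated from low to high concentration, compounds met 10 nM FEN1 for 15 min at room temperature before 50 nM substrate was added; readings at 0 and 15 min fed four-parameter Hill curve fits.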
PI5P4Ka inh: inhibitors of human PI5P4K alpha | P48426 | PI5P4Kalpha enzyme, ADP-Glo luminescence, 60 min; active compounds read low | max response, % | actives 1.2% (n = 330,000) | AID 652105; active = max response of -50% or lower; inconclusive = between -30% and -50%; inactive = -30% or higher; also: value at the top dose of about 77 µM; % is scaled to controls: 0 for no effect and ±100 for the full control effect
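Enzyme plus substrate dispensed, test compounds pinned in, then ATP (5 microM final) added. After 60 min at RT, ADP-Glo reagent 1 for 45 min and reagent 2 for 30 min preceded luminescence imaging.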
Pin1 inhibitor: human Pin1 inhibition | Q13526 | Potency, µM (titrated, usually from 115 µM), for the others: at the top dose activity, negative = inhibition, hits mostly inhibitors | AID 504891 | actives 0.009% (n = 390,000) | Pin1 FP peptide displacement, HiFluor488, 10 min; active = well fitted inhibition curve with a large enough effect in the polarisation, with a control signal flat, not every such curve was filed as active; inconclusive = small, poorly fitted or top-dose-only effect, or effect the other way, or a change in a side signal; inactive = no such curve, though single readings can be large or run the other way; the % refers to the polarisation; also: potency is read from the fitted curve at half-maximal effect; % is scaled to controls: 0 for no effect and ±100 for the full control effect
Target sequence (Q13526 whole entry, looked up): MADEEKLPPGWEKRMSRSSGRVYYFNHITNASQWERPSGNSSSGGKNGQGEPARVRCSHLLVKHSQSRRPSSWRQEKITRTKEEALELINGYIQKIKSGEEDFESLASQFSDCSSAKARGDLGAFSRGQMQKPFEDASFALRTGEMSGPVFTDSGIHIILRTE
GRP78 ERSR act: ER stress response induction in glioma; U87-MG GRP78 promoter luciferase reporter, 16 h; Potency, µM, for the others: at the top dose activation, hits mostly activators; actives 0.02% (n = 420,000); AID 602332; also: potency is read from the fitted curve at half-maximal effect; series mostly up to about 76 µM; % of control where 0% means no effect; nearly all actives have a fitted effect of over 35% in size
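Stably transfected U87-MG human glioma cells carrying a GRP78-based luminescent sensor were seeded at 1000 cells/well, pin-dosed with compounds and incubated 16 h. Luciferase reagent was then added, and end-point luminescence was read after 10 min at room temperature.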
WRN inhibitor: WRN helicase (human) inhibition. Q14191. WRN helicase unwinding, fluorescent forked duplex, kinetic. Potency, µM (highest dose often 114 µM), for inactives: top-dose activity change, negative = inhibition, usual class: inhibitors. actives 0.46% (n = 360,000); also: potency is read from the fitted curve at half-maximal effect; % is scaled to controls: 0 for no effect and ±100 for the full control effect; nearly all actives have a fitted effect of over 55% in size
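Primary qHTS, 1536-well format. 20 nM WRN + compound, 15 min RT; start with 100 nM forked fluorophore/quencher duplex, 2 mM ATP (final); kinetic read ex 525/em 598 nm.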
FEN1 inh-2: confirmation of human FEN1 inhibitors; Potency, µM, most hits filed as inhibitors; actives 79% (n = 880); FEN1 flap cleavage, TAMRA/BHQ2 fluorogenic DNA substrate; shares compounds with FEN1 inh-1; also: potency is read from the fitted curve at half-maximal effect; nearly all actives have a fitted effect of over 60% in size
Starred values were filed as active, the others as inactive; i = inactive; ? = inconclusive; · = no result given; [ ] = dose if it differs, or a comment. Unless noted, calls follow the shape of the dose curve; as a rule, active = well fitted curve in the direction sought with a large enough effect; inconclusive = small, poorly fitted or top-dose-only effect, or another doubt; inactive = no such curve, though single readings can be large; an effect the other way counts as inactive or inconclusive.

SMILES	PGK inhibitor	FEN1 inh-1	PI5P4Ka inh	Pin1 inhibitor	GRP78 ERSR act	WRN inhibitor	FEN1 inh-2
O=C1CN(S(=O)(=O)c2cc(Br)ccc2Br)CCN1	i	-2%	0	1%	-5%	6%	·
COc1ccc(C(=O)Oc2ccc(C3NC(=O)c4c(sc5c4CCN(C)C5)N3)cc2OC)cc1 (stereo not given)	-5%	-6%	·	?	-1%	·	·
CN(C)c1ccc(/C=C2/C[N+](C)(C)C/C(=C/c3ccc(N(C)C)cc3)C2=O)cc1	-24%	?	-16	?	-6%	20µM*	?
CC(=O)Oc1ccc2c(c1)O/C(=C\c1ccncc1)C2=O	2%	-1%	-53*	?	7%	-11%	·
COc1ccc(OC)c(CN2CCOc3ccc(C(O)c4cccnc4)cc3C2)c1 (stereo not given)	·	·	·	·	-3%	·	·
CCCCc1cc(=O)oc2c(CN3CCCC3)c(O)ccc12	6%	1%	-1	-5%	-2%	2%	·
COc1ccc(-c2ccc(CN3C(C)C(=O)N(Cc4cn(Cc5ccco5)nn4)CCS3(=O)=O)cc2)cc1 (stereo not given)	-9%	·	-26	·	-5%	-4%	·
COc1cc(/C=C2\SC(=Nc3ccc(O)cc3)NC2=O)cc(OC)c1O	-1%	?	?	20%	-1%	-34%	·
COc1cc(=O)n2c(c1C(=O)NC(C)c1ccco1)CCN(CC=C(C)C)CC2 (stereo not given)	·	·	·	·	-6%	·	·
Cc1ccc2c(c1)N(C)/C(=C/c1cccc[n+]1C)S2	-3%	?	2	0%	0%	1%[11.6 µM]	38*
c1csc(CNc2nc(CN3CCCC(c4nc5ccccc5o4)C3)nc3ccccc23)c1 (stereo not given)	·	·	·	·	-4%	·	·
COc1cccc(-c2nc(NCCN3CCOCC3)c3ccccc3n2)c1O	-3%	40µM*	-1	?	-1%	-19%[57.1 µM]	?
O=C1c2ccccc2C(=O)C1c1ccnc2ccccc12	-10%	-1%	-1	38%	-6%	-2%	·
Cc1cc2c(c(-c3ccc(Cl)cc3)c1)OC(CNC(=O)Cc1c(C)noc1C)C2 (stereo not given)	·	·	·	·	-4%	·	·
O=C(O)c1cc(O)c2c(c1)C(=O)c1cc(O)cc(O)c1C2=O	?	?	-86*	?	-4%	?	?
Cc1cc(C(F)(F)F)c2c(N)c(C(=O)Nc3c(Cl)cccc3Cl)sc2n1	7%	?	·	18%	-2%	·	·
CCOc1cc(CNc2ccc3cn[nH]c3c2)ccc1OC	0%	35µM*	-16	-4%	0%	-24%	·
O=C1CSc2ccc(S(=O)(=O)NCc3ccccc3Cl)cc2N1	-4%	0%	-1	-1%	-5%	-6%	·
Cc1cc(C(=O)c2ccccc2)cc(C)c1O	2%	7%	5	-5%	2%	37%	·
Cc1nc(NCc2c(F)cccc2F)sc1-c1ccn(CCN2CCOCC2)n1	·	·	·	·	-2%	·	·
COc1cc(=O)n2c(c1C(=O)NCc1ccc3c(c1)OCO3)CCN(C(=O)c1ccccc1F)CC2	·	·	·	·	-3%	·	·
CC1CCCCC1NC(=O)COC(=O)c1ccc([N+](=O)[O-])o1 (stereo not given)	2%	-26%	-4	0%	1%	-9%[11.6 µM]	9.5*
N=C1/C(=C\c2ccc(-c3ccc(C(=O)O)cc3)o2)C(=O)N=C2SC=C(c3ccccc3)N12	-14%	50µM*	-70*	?	-4%	-24%[11.6 µM]	?
O=C(COC(=O)c1ccc([N+](=O)[O-])o1)NC1CCS(=O)(=O)C1 (stereo not given)	1%	?	0	-18%	-5%	-19%[57.1 µM]	7.6*
O=C1NC(=S)S/C1=C\c1cc(Cl)cc(Cl)c1O	?	?	-58*	20%	-5%	35µM*	85*
SMILES	PGK inhibitor	FEN1 inh-1	PI5P4Ka inh	Pin1 inhibitor	GRP78 ERSR act	WRN inhibitor	FEN1 inh-2
O=S(=O)(c1ccc(=S)[nH]c1)N1CCCCC1	-1%	-11%	-1	-9%	-4%	-5%	·
COc1ccc(OC)c(/C(O)=C/C(=O)C(=O)Nc2cc(C)cc(C)c2)c1	-7%	?	2	5%	0%	-10%	43*
Nc1ccc(Br)c2cccnc12	-5%	?	-3	-4%	-3%	-15%	67*
O=C(CN1C(=O)N/C(=C\c2cccn2-c2cccc(C(=O)O)c2)C1=O)Nc1ccc(Cl)cc1	·	·	·	·	·	·	60*
Brc1ccc(C2Nc3cccc4cccc(c34)N2)o1	-10%	28µM*	·	?	2%	-21%[57.1 µM]	·
CCN(CC)CCn1c2ccccc2c2cnc(N)c(C#N)c21	12%	?	1	3%	3%	-8%[57.1 µM]	21*
COc1cc(O)c2c(c1)C(=O)c1cc(C)cc(O)c1C2=O	·	·	·	·	-1%	·	·
O=c1c2ccccc2nc2sc(Nc3ccc4c(c3)CNC4)nn12	·	·	·	0%	·	·	38*
COc1ccc(CCNC(=O)CSc2ccsc2[N+](=O)[O-])cc1OC	-2%	-12%	-19	25%	-2%	-4%	·
COc1cccc(/C=N/NC(=O)c2cc(-c3ccccn3)nc3ccccc23)c1O	3%	-1%	3	-3%	-6%	-20%	·
Cc1nc(S/C(=C/c2ccc(-c3ccc(C(=O)O)cc3)o2)C(=O)O)n[nH]1	-9%	?	-70*	62%	-3%	-18%[11.6 µM]	48*
COc1cc2c(NC3CCN(C)CC3)nc(N3CCCN(C)CC3)nc2cc1OCCCCCC(N)=O	·	0%	·	·	·	·	·
Cc1c(C(=O)NCCc2ccncc2)cnn1-c1nccc(-c2ccccc2C(F)(F)F)n1	·	·	·	·	-2%	·	·
Cc1ccc(C(=O)N(Cc2cc3cccc(C)c3nc2N2CCC(O)CC2)C2CC2)cc1	·	·	·	·	-5%	·	·
CO/N=C(\C(=O)N[C@@H]1C(=O)N2C(C(=O)[O-])=C(C[n+]3cccc4c3CCCC4)CS[C@H]12)c1csc(N)n1	·	·	·	·	-3%	·	·
O=C(N/N=C/c1ccoc1)c1cc(O)cc(O)c1	?	?	-71*	?	0%	20µM*	67*
COc1ccc(/C=N/Nc2cc(C)nc3ccc(OC)cc23)c(OC)c1	7%	22µM*	?	2%	-5%	13µM*	19*
